Compound activity from PubChem BioAssay.
In the library only some 4.1% were active in any assay of this set; here they are far more common.
Autofluor counter = flagged as autofluorescent in microsphere protease counterscreen; compound autofluorescence counterscreen, microsphere flow cytometry; active compounds read high; 3.1% of 360,000 active; fluorescence intensity (test concentration not listed); AID 624483; in the data active = fluorescence intensity above about 16000; inconclusive = no clear call, values can overlap the other calls
MazEF act = activators of E. coli MazEF toxin-antitoxin RNase, primary screen, biochemical, fluorescence, uHTS; activation, % at 20 µM; AID 504720, 2011; 0.32% of 350,000 active; FAM/BHQ RNA-DNA oligo cleavage fluorescence, 5 h; in the data active = activation above about 50%
Target sequence (P0AE70 whole entry, looked up): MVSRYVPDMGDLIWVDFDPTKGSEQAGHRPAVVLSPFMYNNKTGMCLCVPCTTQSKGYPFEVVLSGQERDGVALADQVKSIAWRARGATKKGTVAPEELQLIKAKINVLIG
BoNT-A LC inh2 = BoNT/A light chain protease inhibitors, primary screen, biochemical, flow cytometry, MLPCN library | Botulinum neurotoxin type A light chain protease (Clostridium botulinum A str. ATCC 3502) | multiplex microsphere protease substrate cleavage | 0.17% of 360,000 active | inhibition, % at 10 µM; also: plate controls were buffer without enzyme for full effect and enzyme alone for no effect
BoNT-F LC inh = BoNT/F light chain protease inhibitors, primary screen, biochemical, flow cytometry, MLPCN library | Botulinum neurotoxin type F light chain protease (Clostridium botulinum) | Multiplex microsphere protease cleavage assay | inhibition, % at 10 µM | 0.22% of 360,000 active; in the data active = inhibition above about 35%, passing the limit was not always enough; inconclusive = no clear call, values can overlap the other calls; also: plate controls were buffer without enzyme for full effect and enzyme alone for no effect
Anthrax LF prot = Bacillus anthracis LF protease inhibitors, primary screen, biochemical, multiplex microsphere, MLPCN library; Lethal factor (Bacillus anthracis), P15917; multiplex microsphere protease cleavage assay; inhibition, % at 10 µM; 0.12% of 360,000 active; also: plate controls were buffer without enzyme for full effect and enzyme alone for no effect
VHR inh abs = VHR1 phosphatase inhibitors, primary screen, biochemical, absorbance, uHTS | Dual specificity protein phosphatase 3 (Homo sapiens), P51452 | recombinant VHR phosphatase, pNPP absorbance | inhibition, % at 13.3 µM | 0.52% of 290,000 active | AID 1654, 2009; in the data active = inhibition above about 50%
Target sequence (P51452 whole entry, looked up): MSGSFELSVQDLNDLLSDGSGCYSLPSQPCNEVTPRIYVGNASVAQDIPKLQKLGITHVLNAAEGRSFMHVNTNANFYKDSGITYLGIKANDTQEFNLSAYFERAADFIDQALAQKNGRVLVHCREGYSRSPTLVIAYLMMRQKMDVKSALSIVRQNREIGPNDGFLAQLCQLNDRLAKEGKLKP
Numbers without * were called inactive; ? = inconclusive; nt = no result shown. Rule as the data show it, unless noted: active = inhibition above about 30%; inconclusive = no clear call, values can overlap the other calls; inactive = below that.

SMILES	Autofluor counter	MazEF act	BoNT-A LC inh2	BoNT-F LC inh	Anthrax LF prot	VHR inh abs
Nc1nonc1C(=O)NCCNCc1ccccc1	2371	-2.3	-0.7	3.9	-2.6	38.9
N#Cc1nc(Cc2cccc3ccccc23)oc1NCC1CCCO1 (stereo not drawn)	21943*	-14.3	0.6	-2.7	-6.2	19.4
CCOC(=O)C1(S(=O)(=O)c2ccc(Cl)cc2)CCN(Cc2ccc(C)cc2)CC1	20535*	1.6	0.0	-4.0	-9.0	28.7
N#CC1=C(SCc2ccccc2)NC(=O)CC1c1ccco1 (stereo not drawn)	20548*	0.0	-0.1	-2.2	-4.8	25.8
CCC(CO)NCc1ccc2c(c1)n(C)c(=O)n2C (stereo not drawn)	16488*	2.1	0.2	0.5	-0.7	-7.7
COc1ccc(OC)c(NC(=O)CCn2ccnc2)c1	3182	7.7	0.8	-17.4	-8.3	13.9
COc1cc2c(cc1NC(=O)C(C)N1CCN(S(=O)(=O)c3ccc(C)c(C)c3)CC1)oc1ccccc12 (stereo not drawn)	16646*	5.7	0.6	-1.9	0.0	31.2
Cc1ccccc1OCC(=O)Nc1ccccc1C(=O)NC1CC1	5694	1.7	0.5	7.3	3.1	nt
Cc1cccc(NC(=O)/C(=C\c2cccs2)NC(=O)c2ccccc2)c1	3365	58.9*	-0.2	2.3	-5.2	-0.1
CC(C)(C)NC(=O)CSc1n[nH]c(=O)n1-c1ccccc1	20863*	-0.6	-1.5	-2.4	-3.3	-2.6
CCCCCc1nc2ccccc2c(=O)n1-c1ccc(Cl)cc1[N+](=O)[O-]	23302*	-0.4	-2.7	-6.0	-0.5	1.3
CCCCc1[nH]c(=O)c(C#N)c2c1CSC(C)(C)C2	22475*	-1.7	1.5	0.6	-4.5	21.9
CCNC(=O)CC1SC(=Nc2cccc(Cl)c2C)N(C)C1=O (stereo not drawn)	16300*	-8.5	0.6	-0.9	-2.0	-5.3
Clc1ccccc1Cn1nnc2c(N3CCCC3)ncnc21	23668*	-0.4	-1.1	-1.5	-2.3	-0.2
O=C(COC(=O)c1ccc(Cl)cc1O)NCCN1C(=O)CSC1=O	3502	-0.9	-0.5	6.6	-10.3	-22.8
Cc1c(C(=O)Nc2ccc3c(c2)OCO3)sc2nc(-c3ccccc3)cn12	9656	65.7*	-2.1	-20.5	-5.1	2.3
COc1ccc(-c2nnn(CC(=O)N(C3CCCCC3)C(C)C(=O)NC3CCCC3)n2)cc1OC (stereo not drawn)	23408*	-1.5	-0.2	-0.7	-3.3	35.6
O=C(Oc1cccc(N2C(=O)CCC2=O)c1)C1CC(=O)N(c2ccc(Br)cc2)C1 (stereo not drawn)	6539	2.1	1.8	-7.4	4.7	1.8
Cc1ccc(Nc2nc(CSc3nnc(-c4ccncc4)n3C)cs2)cc1	7051	5.6	0.9	2.8	-3.2	58.3*
Cc1ccccc1-c1nc(CN2CCC(C(=O)NCCN3CCOCC3)CC2)c(C)o1	6942	9.6	-1.1	-1.5	-1.0	-3.6
CCOC(=O)N1CCN(Cc2c(F)cccc2F)CC1	3108	-0.3	0.5	-2.2	1.1	7.6
O=C(C1=C(O)C(=O)N(CCN2CCOCC2)C1c1cccc(Br)c1)c1cc2ccccc2o1 (stereo not drawn)	5688	6.7	0.4	0.0	-1.1	12.3
O=C(CCCC(=O)OCC(=O)c1ccc(Cl)cc1Cl)Nc1cc(C(F)(F)F)ccc1Cl	2656	-2.3	0.8	4.1	-1.0	41.2
COc1cccc(CN(CC2CCCO2)S(=O)(=O)c2ccc(S(=O)(=O)N(C)C)cc2)c1 (stereo not drawn)	22709*	-3.5	2.5	1.2	-2.3	-1.7
O=C(/C=C/c1ccco1)N(c1ccccn1)c1ccccn1	4263	5.4	-0.3	-2.4	-6.8	21.7
Cc1ccc(OCCSc2nnc(-c3cccs3)n2C)cc1	20327*	-3.3	?	-2.1	1.2	8.8
COc1ccccc1NC(=O)C(C)OC(=O)CCNS(=O)(=O)c1cccc(C(F)(F)F)c1 (stereo not drawn)	4025	-0.6	-0.1	-12.7	-1.5	nt
C=CCN1C(=O)C(C(C)CC)NC1=S (stereo not drawn)	18817*	-2.6	?	7.7	-5.2	-3.4
CCOC(=O)c1ccc(NC(=O)CCNS(=O)(=O)c2cccs2)cc1	3818	1.0	-4.4	-12.5	0.0	2.1
